Methyltransferases: Primary Screen for Target Class Profiling of Small Molecule Inhibitors of Methyltransferases. AID 1745853, 2022. calls only at 40 µM. purified enzyme, MTase-Glo SAH luminescence; hits give low values. 25,000 tested, 3.9% active; call rule not given here
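Each enzyme was assayed with SAM and its substrate. SAH formation detected by MTase-Glo luminescence; single-point 40 uM screen[…].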
Active calls of the source: *; i = inactive; + = active, no number; ! = a repeat was not active. Many of the other results were omitted from the sample, so hits are more common in it than they were. On the % scale 0 is the no-effect control and ±100 the full control effect.

SMILES	Methyltransferases
CC(=O)N1CCc2cc(Br)c(S(=O)(=O)NCCN3CCN(c4ccccc4F)CC3)cc21	i
C=C(C(=O)O)C1CC(O)C2(C)CCCC(=C)C2C1 (configuration not stated)	+
CCOC(=O)Cn1c(=O)oc2cc(S(=O)(=O)NCCc3ccc(Cl)cc3)ccc21	i
CC1(C(=O)NCc2ccccc2)Cn2c(nc3ccccc32)C(=O)N1Cc1ccccc1Cl (configuration not stated)	i
CCCNC(=O)Nc1ccc(Oc2ncnc3cc(OC)c(OC)cc23)cc1Cl	i
O=C(CSc1nnc2n(Cc3ccc(F)cc3)c(=O)c3ccccc3n12)Nc1cc(F)ccc1F	i
Cc1ccc(Cl)cc1N1CCN(S(=O)(=O)c2cc3c(cc2C)n(C)c(=O)n3C)CC1	i
CCN1CCN(Cc2ccc(C(=O)Nc3ccc(C)c(Oc4ccc5c(c4)CC(=O)N5)c3)cc2C(F)(F)F)CC1	i
COc1ccc(-c2nnc3n2CCN([S+](=O)([O-])c2c(C)noc2C)C3)cc1	i
CCc1ccccc1N1C(=O)c2c(C(=O)OC)ncn2CC1(C)C(=O)NCc1ccccc1 (configuration not stated)	i
CC(C)CNC(=O)c1ccc2c(=O)n(C(C)C)c3nn(CC(=O)c4ccccc4)c(=O)n3c2c1	i
Cc1ccc(Cn2c(=O)c3ccccc3n3c(CCC(=O)N4CCC(C)CC4)nnc23)cc1	i
COCC(=O)Nc1ccc(-c2noc([C@@H]3CCCN3Cc3ncc[nH]3)n2)cn1	i
O=C(/C=C/c1ccccc1)OC[C@]12O[C@H]1[C@@H](O)[C@@H]1C=CO[C@@H](O[C@@H]3O[C@H](CO)[C@@H](O)[C@H](O)[C@H]3O)[C@@H]12	+
COc1ccc2cc3n(c2c1)CC(C)(C(=O)NCC1CCCO1)N(Cc1ccc(C)cc1)C3=O (configuration not stated)	i
CC(C)(C)CC(C)(C)c1ccc(OCCOCC[N+](C)(C)Cc2ccccc2)cc1	+
Cc1noc(C)c1-c1nccc2c(=O)cc(-c3ccccn3)oc12	i
CCn1nc(CNC(=O)Cc2cccc(Cl)c2)c2ccccc21	i
N#Cc1c(O)c2c(-c3ccc(-c4ccccc4O)cc3)csc2[nH]c1=O	+!
O=C(CCc1nnc2n(Cc3ccccc3)c(=O)c3ccccc3n12)Nc1cccc(Cl)c1	i
O=S(=O)(Nc1cc(Cl)c(Oc2cnc3ccccc3c2)c(Cl)c1)c1ccc(Cl)cc1Cl	+
C#Cc1cccc(Nc2nc3cc(C(=O)O)ccc3c3cncnc23)c1	i
Cc1ccc(N2C(=O)c3cc(C(C)(C)C)nn3CC2(C)C(=O)NC2CCCCC2)cc1 (configuration not stated)	i
Nc1c(S(=O)(=O)O)cc(Nc2ccc(Nc3nc(Cl)nc(Nc4ccc(S(=O)(=O)O)cc4)n3)c(S(=O)(=O)O)c2)c2c1C(=O)c1ccccc1C2=O	+
CCC(C(=O)NCc1ccc(C)cc1)n1ccc2cc(S(=O)(=O)N3CCCCC3)ccc21 (configuration not stated)	i
SMILES	Methyltransferases
Cc1ccc(CNC(=O)Cn2nc3n(C)c(=O)c4ccc(C(=O)NC5CCCCC5)cc4n3c2=O)cc1	i
COC(=O)c1cc(OC)cc(OC)c1C(=O)c1c(OC)cc2c(c1O)C1CCCC(C)(O2)O1 (configuration not stated)	i
Nc1nc2ccc(Cl)cc2c2nc(-c3ccco3)nn12	i
COc1ccc(CNC(=O)c2cc3n(n2)CC(C)(C(=O)NCc2ccc(C)cc2)N(C)C3=O)c(OC)c1 (configuration not stated)	i
O=C(NC1CCCC1)c1ccc2c(=O)n(Cc3ccccc3)c3nn(Cc4ccc(F)cc4)c(=O)n3c2c1	i
CCN1C(=O)c2cc(C(=O)NCCc3ccc(OC)c(OC)c3)nn2CC1(C)C(=O)NC1CCCC1 (configuration not stated)	i
NS(=O)(=O)OC[C@@H]1C[C@@H](n2ccc3c(N[C@H]4CCc5ccccc54)ncnc32)C[C@@H]1O	+
Cc1ccccc1CSc1nnc2n(Cc3ccccc3)c(=O)c3ccccc3n12	i
N[C@@H](Cc1c[nH]c2ccc(O)cc12)C(=O)O	i
Cc1ccc(Cn2nc3n(Cc4ccc(C)cc4)c(=O)c4ccc(C(=O)NC(C)C)cc4n3c2=O)cc1	i
COc1ccc(CNC(=O)C2(C)Cn3cnc(C(=O)Nc4ccc(F)cc4Cl)c3C(=O)N2C2CC2)cc1 (configuration not stated)	i
COc1ccc(OC)c(CN2CCC3(CC2)Nc2ccccc2NC3=O)c1	i
O=C(Nc1ccccc1)c1cc([N+](=O)[O-])ccc1Cl	i
CCOC(=O)c1cc2n(n1)CC(C)(C(=O)NC1CCC(C)CC1)N(Cc1cccc(OC)c1)C2=O (configuration not stated)	i
O=S1(=O)CCN(Cc2cc(NCC3CCOCC3)c3[nH]c(-c4ccccc4)cc3c2)CC1	+
CN1C(=O)c2cc(C(=O)NCc3cccnc3)nn2CC1(C)C(=O)NC1CCCCCC1 (configuration not stated)	i
NC(=O)c1cccc2cn(-c3ccc(C4CCCNC4)cc3)nc12 (configuration not stated)	+
CCc1ccc(N2C(=O)c3cc(C(=O)OC)nn3CC2(C)C(=O)NC2CCCCC2)cc1 (configuration not stated)	i
CCCn1c(=O)c2ccc(Cl)cc2n2c(=O)n(Cc3c(F)cccc3Cl)nc12	i
COc1ccc2nc(C[C@@H]3C[C@@H](C(C)C)[C@H](CNC(=O)NC4CCCCC4)C=C3C)[nH]c2c1	i
CCCn1c(=O)c2ccccc2n2c(SCC(=O)NC3CCCCC3)nnc12	i
O=C(OC[C@H]1O[C@H](O[C@H]2CO[C@H](CO)[C@@H](O)[C@@H]2O)[C@H](O)[C@@H](O)[C@H]1O)c1ccccc1	i
O=C(NCCc1nc2cccnc2n1-c1ccccc1)c1cccnc1	i
COc1ccc(-c2n[nH]n3c2nc(=O)c2ccc(C(=O)NCCc4ccc(OC)c(OC)c4)cc23)cc1	i
CCc1ccc(S(=O)(=O)c2nnn3c2nc(N2CCN(C)CC2)c2cc(Cl)ccc23)cc1	i
C=C1[C@H]2[C@H](O[C@@H]3O[C@H](COC(=O)/C=C/c4cc(OC)c(O)c(OC)c4)[C@@H](O)[C@H](O)[C@H]3O)OC=C(C(=O)O)[C@H]2C[C@@H]1O	+
CCCN1C(=O)c2c(C(=O)Nc3ccc(CC)cc3)ncn2CC1(C)C(=O)NCc1ccccc1 (configuration not stated)	i
CC1CCC(NC(=O)C2(C)Cn3c(cc4occc43)C(=O)N2CCN2CCCCCC2)CC1 (configuration not stated)	i
COc1cc(S(=O)(=O)N2CCC(n3c(=O)[nH]c4ccccc43)CC2)ccc1-n1cnnn1	i
O=C(Nc1ccc(C(F)(F)F)cn1)N1CCN(c2ncccc2C(F)(F)F)CC1	+

High-throughput results: PubChem, National Center for Advancing Translational Sciences (NCATS)
